The text below walks through data of PubChem BioAssay (NCI).

Compounds without any hit were thinned out: in the full panel of roughly 83,000, 20% have a hit.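 48-hour exposure, single concentration, 96-well plates; percent growth endpoint where 0 means no net growth. Active: below 10.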 A number with no mark means an inactive call. Calls of active or inactive are those of the source.

Holding throughout (experiment): NCI-60 one-dose screen, 48 h (100 = growth as untreated, 0 = no growth, -100 = all killed)
What all share (details): 10 µM

The test system of assay [1] is DU-145 prostate.
Assay [2] concerns K-562 leukemia.
The test system of assay [3] is MALME-3M melanoma.
Assay [4] has as its system MDA-MB-231 breast.
Assay [5] relates to RXF 393 renal.
In assay [6] the test system is SF-268 CNS.
Assay [7] deals with SF-295 CNS.
Assay [8] concerns SF-539 CNS.
The subject of assay [9] is UACC-257 melanoma.
Assay [10] has as its system M14 melanoma.

As to `Oc1ccc(N=Nc2ccc(Br)cc2)c(O)c1`, the growth in [1] is -11.8% (active); in assay [2], 6.18% (active); in assay [3], 36.2%; in assay [4], 41.9%; in assay [5], -58.3% (active); in assay [6], 30.8%. Besides, the growth is 15.4% in [7], -18.6% (active) in assay [8], 20.6% in [9] and -19.2% (active) in [10].

With `CC1OC(Oc2c(-c3ccc(O)c(O)c3)oc3cc(O)cc(O)c3c2=O)C(O)C(O)C1O` (stereo not given), the growth in assay [1] is 109%; in assay [2], 103%; in assay [3] it was 110%; in assay [4], 107%; in assay [5], 110%; in [6], 104%. Moreover, the growth in assay [7] was 105%; in assay [8], 110%; in [9], 104%; in assay [10], 106%.

With `COc1cc2nc3cc([N+](=O)[O-])ccc3c(Cl)c2cc1OC`, the growth in [1] was 103%; in assay [2], 98.8%; in [3] it was 94.5%; in assay [4] it was 99.4%; in [5], 120%; in [6], 99.8%. Moreover, the growth is 103% in assay [7], 96.4% in [8], 93.1% in [9] and 96.6% in assay [10].

`O=c1[nH]c(O)c(/C=C2/C=Nc3ccccc32)[nH]1`: the growth in assay [1] was 99.3%; in assay [2], 86.1%; in assay [3], 125%; in assay [4], 89.6%; in assay [5], 103%; in assay [6], 82.1%. Also, the growth in assay [7] is 125%; in [8] it was 91.5%; in [9], 101%; in assay [10], 99.4%.

For `CCOC(=O)C1OC1c1ccccc1` (stereo not given), the growth in assay [1] was 107%; in assay [2], 103%; in assay [3], 103%; in assay [4] it was 111%; in assay [5] it was 112%; in assay [6], 97.5%. In addition, the growth in assay [7] was 93.2%; in assay [8], 99.4%; in [9], 106%; in assay [10] it was 97.8%.

Turning to `CC12CC3CC1C(C(=O)O2)C3C(=O)O` (stereo not given), the growth in assay [1] is 106%; in [2], 95.6%; in [3], 94.2%; in assay [4] it was 109%; in assay [5], 109%; in [6], 99.2%. In addition, the growth in [7] was 101%; in assay [8] it was 97.4%; in assay [9] it was 92.1%; in assay [10], 117%.

`O=C1Cc2ccccc2C(=O)O1`: the growth is 129% in assay [1]; 106% in assay [2]; 122% in assay [3]; 108% in assay [4]; 114% in assay [5]; 110% in assay [6]. In addition, the growth was 107% in [7], 103% in assay [8], 91.9% in assay [9] and 98.7% in assay [10].

In the case of `O=c1cc2oc3cc(O)c(O)cc3c(-c3ccccc3O)c-2cc1O`, the growth is 86% in assay [1]; 54.1% in assay [2]; 105% in [3]; 81.9% in [4]; 60.1% in assay [5]; -1.76% (active) in assay [6]. For the same compound, the growth in assay [7] is 101%; in assay [8] it was 52.3%; in [9] it was 130%; in assay [10], 77.1%.

Turning to `O=C(O)CCCC(=O)O`, the growth in assay [1] is 99.8%; in assay [2] it was 120%; in [3], 83.8%; in assay [4], 106%; in assay [5] it was 99.5%; in assay [6], 94.1%. The growth in [7] is 110%; in [8] it was 104%; in assay [9], 87.9%; in assay [10], 106%.

For `CCOC(=O)c1ccc(NC(=S)P(=O)(c2ccccc2)c2ccccc2)cc1`, the growth in assay [1] was 113%; in assay [2], 56.2%; in assay [3], 108%; in [4], 109%; in assay [5], 120%; in [6], 94.5%. Also, the growth in assay [7] is 104%; in assay [8], 106%; in [9], 108%; in assay [10], 97.7%.

Consider `O=[N+]([O-])c1cccc(N=Nc2ccc(O)cc2O)c1`, for which the growth in assay [1] is 95.2%; in assay [2] it was 17.7%; in assay [3] it was 65.8%; in assay [4], 76.5%; in assay [5], 83.5%; in assay [6], 83.4%. For the same compound, the growth in assay [7] is 95.7%; in assay [8], 89.7%; in [9], 72.5%; in assay [10], 97%.

As for `CCc1ccc(/C(C#N)=C/C=C/c2ccccc2)cc1`, the growth in [1] is 24.9%; in [2], 14.9%; in assay [3], 51.2%; in [4], 63.2%; in [5], 11.9%; in assay [6], 65.1%. Moreover, the growth was 21.3% in [7], 18.6% in assay [8], 31.5% in assay [9] and 23.1% in [10].

Regarding `CCOC(=O)c1[nH]c(C)c(C(=O)O)c1C`, the growth in [1] is 114%; in assay [2], 102%; in assay [3] it was 122%; in assay [4], 107%; in [5] it was 115%; in [6] it was 105%. Further, the growth in [7] was 122%; in [8] it was 105%; in assay [9] it was 111%; in assay [10], 124%.

For `[O-][N+](=Nc1cccc(Cl)c1)c1cccc(Cl)c1`, the growth in assay [1] was 108%; in assay [2], 133%; in [3], 101%; in [4], 102%; in assay [5] it was 102%; in assay [6] it was 110%. In addition, the growth is 104% in assay [7], 92.8% in assay [8], 117% in assay [9] and 96.4% in assay [10].
